Paper PMC8384837, “Expanding the binding specificity for RNA recognition by a PUF domain”

Experiments:
Experiment in all cases: yeast three-hybrid, YBZ-1, SC-Leu-His + 0.5 mM 3-AT, 4 days
Details in all cases: tags: N-Gal4 AD-HA kept; label: inside an RPR1-promoter hybrid RNA with tandem MS2 sites; ssRNA
[1] = biological target: PUM1 PUF domain R8-RFW (Homo sapiens, UniProt Q14671 828-1176, N1122R;Y1123F;Q1126W)
Procedure, shortened: (§1)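 The interaction score is the logarithmic change in variant frequency from input to selection. It uses log2, with a pseudocount of 1 for absent variants, and frequencies came from PCR-amplified, Illumina-sequenced repeat regions. The libraries were Pumilio-1 PUF domains randomized at the three base-contacting residues per repeat, co-expressed with matching RNA elements in strain YBZ-1 (LexA–MS2 coat fusion, HIS3 reporter). Plating lasted four days on SC-Leu (input) or SC-Leu-His + 0.5 mM 3-AT (selection).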

[2] = biological target: PUM1 PUF domain R8-QFK (Homo sapiens, UniProt Q14671 828-1176, N1122Q;Y1123F;Q1126K)
Chain of PUM1 PUF domain R8-QFK (Q14671 828-1176 N1122Q/Y1123F/Q1126K): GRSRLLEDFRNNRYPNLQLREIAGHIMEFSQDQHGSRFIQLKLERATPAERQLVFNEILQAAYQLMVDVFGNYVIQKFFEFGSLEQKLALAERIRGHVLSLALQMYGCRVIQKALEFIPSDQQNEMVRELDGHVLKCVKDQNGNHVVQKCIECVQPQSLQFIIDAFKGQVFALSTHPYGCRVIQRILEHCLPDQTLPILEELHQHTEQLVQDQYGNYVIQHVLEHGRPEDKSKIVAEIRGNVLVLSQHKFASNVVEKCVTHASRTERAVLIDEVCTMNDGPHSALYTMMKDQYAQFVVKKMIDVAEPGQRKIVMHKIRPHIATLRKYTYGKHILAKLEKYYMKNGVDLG
Procedure, shortened: as §1

[3] = biological target: PUM1 PUF domain R4-VNC (Homo sapiens, UniProt Q14671 828-1176, N971V;H972N;Q975C)
Procedure, shortened: as §1

[4] = biological target: PUM1 PUF domain R4-PFF (Homo sapiens, UniProt Q14671 828-1176, N971P;H972F;Q975F)
Chain of PUM1 PUF domain R4-PFF (Q14671 828-1176 N971P/H972F/Q975F): as the sequence (Q14671 828-1176 N1122Q/Y1123F/Q1126K) above, with N144P, H145F, Q148F, Q295N, F296Y, K299Q counted along it
Procedure, shortened: as §1

[5] = biological target: T1, PUM1 PUF domain R6-RWA (Homo sapiens, UniProt Q14671 828-1176, N1043R;Y1044W;Q1047A)
T1 sequence: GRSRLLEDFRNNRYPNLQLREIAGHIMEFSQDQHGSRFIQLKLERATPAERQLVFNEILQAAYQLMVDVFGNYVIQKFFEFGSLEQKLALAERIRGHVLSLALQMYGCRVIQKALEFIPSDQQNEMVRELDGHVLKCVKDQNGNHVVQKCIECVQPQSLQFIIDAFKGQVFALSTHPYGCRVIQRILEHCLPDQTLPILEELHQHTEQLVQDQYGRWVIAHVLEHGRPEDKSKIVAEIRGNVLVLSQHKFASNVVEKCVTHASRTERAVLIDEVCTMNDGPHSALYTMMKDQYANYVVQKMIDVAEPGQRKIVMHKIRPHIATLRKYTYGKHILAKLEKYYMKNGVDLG
Procedure, shortened: as §1

[6] = biological target: PUM1 PUF domain R4-NRS (Homo sapiens, UniProt Q14671 828-1176, H972R;Q975S)
Chain of PUM1 PUF domain R4-NRS (Q14671 828-1176 H972R/Q975S): as the sequence (Q14671 828-1176 N1122Q/Y1123F/Q1126K) above, with H145R, Q148S, Q295N, F296Y, K299Q counted along it
Procedure, shortened: as §1

[7] = biological target: PUM1 PUF domain R4-MPC (Homo sapiens, UniProt Q14671 828-1176, N971M;H972P;Q975C)
Chain of PUM1 PUF domain R4-MPC (Q14671 828-1176 N971M/H972P/Q975C): as the sequence (Q14671 828-1176 N1122Q/Y1123F/Q1126K) above, with N144M, H145P, Q148C, Q295N, F296Y, K299Q counted along it
Procedure, shortened: as §1

[8] = biological target: PUM1 PUF domain R4-WST (Homo sapiens, UniProt Q14671 828-1176, N971W;H972S;Q975T)
Chain of PUM1 PUF domain R4-WST (Q14671 828-1176 N971W/H972S/Q975T): as the sequence (Q14671 828-1176 N1122Q/Y1123F/Q1126K) above, with N144W, H145S, Q148T, Q295N, F296Y, K299Q counted along it
Procedure, shortened: as §1

[9] = biological target: PUM1 PUF domain R5-PRH (Homo sapiens, UniProt Q14671 828-1176, C1007P;Q1011H)
Procedure, shortened: as §1

[10] = biological target: PUM1 PUF domain R5-GHL (Homo sapiens, UniProt Q14671 828-1176, C1007G;R1008H;Q1011L)
Chain of PUM1 PUF domain R5-GHL (Q14671 828-1176 C1007G/R1008H/Q1011L): as the sequence (Q14671 828-1176 N1122Q/Y1123F/Q1126K) above, with C180G, R181H, Q184L, Q295N, F296Y, K299Q counted along it
Procedure, shortened: as §1

[11] = biological target: PUM1 PUF domain R1-RTT (Homo sapiens, UniProt Q14671 828-1176, S863R;R864T;Q867T)
Chain of PUM1 PUF domain R1-RTT (Q14671 828-1176 S863R/R864T/Q867T): as the sequence (Q14671 828-1176 N1122Q/Y1123F/Q1126K) above, with S36R, R37T, Q40T, Q295N, F296Y, K299Q counted along it
Procedure, shortened: as §1

[12] = biological target: PUM1 PUF domain R3-MPR (Homo sapiens, UniProt Q14671 828-1176, C935M;R936P;Q939R)
Procedure, shortened: as §1

[13] = biological target: PUM1 PUF domain R7-ERG (Homo sapiens, UniProt Q14671 828-1176, S1079E;N1080R;E1083G)
Procedure, shortened: as §1

[14] = biological target: PUM1 PUF domain R7-KQC (Homo sapiens, UniProt Q14671 828-1176, S1079K;N1080Q;E1083C)
Chain of PUM1 PUF domain R7-KQC (Q14671 828-1176 S1079K/N1080Q/E1083C): as the sequence (Q14671 828-1176 N1122Q/Y1123F/Q1126K) above, with S252K, N253Q, E256C, Q295N, F296Y, K299Q counted along it
Procedure, shortened: as §1

[15] = biological target: PUM1 PUF domain R1-NSR (Homo sapiens, UniProt Q14671 828-1176, S863N;R864S;Q867R)
Procedure, shortened: as §1

[16] = biological target: PUM1 PUF domain R1-GMK (Homo sapiens, UniProt Q14671 828-1176, S863G;R864M;Q867K)
Procedure, shortened: as §1

[17] = biological target: PUM1 PUF domain R2-LWH (Homo sapiens, UniProt Q14671 828-1176, N899L;Y900W;Q903H)
Chain of PUM1 PUF domain R2-LWH (Q14671 828-1176 N899L/Y900W/Q903H): as the sequence (Q14671 828-1176 N1122Q/Y1123F/Q1126K) above, with N72L, Y73W, Q76H, Q295N, F296Y, K299Q counted along it
Procedure, shortened: as §1

[18] = biological target: PUM1 PUF domain R5-CKR (Homo sapiens, UniProt Q14671 828-1176, R1008K;Q1011R)
Procedure, shortened: as §1

[19] = biological target: PUM1 PUF domain R5-KAT (Homo sapiens, UniProt Q14671 828-1176, C1007K;R1008A;Q1011T)
Procedure, shortened: as §1

[20] = biological target: PUM1 PUF domain R5-RMV (Homo sapiens, UniProt Q14671 828-1176, C1007R;R1008M;Q1011V)
Procedure, shortened: as §1

Chain of PUM1 PUF domain R8-RFW (Q14671 828-1176 N1122R/Y1123F/Q1126W): as the sequence (Q14671 828-1176 N1122Q/Y1123F/Q1126K) above, with Q295R, K299W counted along it

Sequence: GGCUAGAACUAGUGGAUCCCCCGGCGCCCGGCGGCUCGAGCCCGGGUAAGCGUAAAUAGUCUGCAUGCCGCCGGGCGCCAUGCCUGCAGGUCGACUCUAGAAAACAUG
- binding signal [1]: 6.4 log2 enrichment (interaction score)
- binding signal [2]: 4.17 log2 enrichment (interaction score)

Sequence: GGCUAGAACUAGUGGAUCCCCCGGCGCCCGGCGGCUCGAGCCCGGGUAAGUGUACAUAGUCUGCAUGCCGCCGGGCGCCAUGCCUGCAGGUCGACUCUAGAAAACAUG
- binding signal [3]: 3.19 log2 enrichment (interaction score)
- binding signal [4]: 3.52 log2 enrichment (interaction score)

Sequence: GGCUAGAACUAGUGGAUCCCCCGGCGCCCGGCGGCUCGAGCCCGGGUAAGUGAAAAUAGUCUGCAUGCCGCCGGGCGCCAUGCCUGCAGGUCGACUCUAGAAAACAUG
- binding signal [5]: 4.28 log2 enrichment (interaction score)

Sequence: GGCUAGAACUAGUGGAUCCCCCGGCGCCCGGCGGCUCGAGCCCGGGUAAGUGUAUAUAGUCUGCAUGCCGCCGGGCGCCAUGCCUGCAGGUCGACUCUAGAAAACAUG
- binding signal [6]: 2.58 log2 enrichment (interaction score)
- binding signal [7]: 3.15 log2 enrichment (interaction score)
- binding signal [8]: 2.45 log2 enrichment (interaction score)
- binding signal [4]: 7.66 log2 enrichment (interaction score)

Sequence: GGCUAGAACUAGUGGAUCCCCCGGCGCCCGGCGGCUCGAGCCCGGGUAAGUGUGAAUAGUCUGCAUGCCGCCGGGCGCCAUGCCUGCAGGUCGACUCUAGAAAACAUG
- binding signal [9]: 2.93 log2 enrichment (interaction score)
- binding signal [10]: 2.8 log2 enrichment (interaction score)

Sequence: GGCUAGAACUAGUGGAUCCCCCGGCGCCCGGCGGCUCGAGCCCGGGUAAGUGUAAAUGGUCUGCAUGCCGCCGGGCGCCAUGCCUGCAGGUCGACUCUAGAAAACAUG
- binding signal [11]: 3.14 log2 enrichment (interaction score)

Sequence: GGCUAGAACUAGUGGAUCCCCCGGCGCCCGGCGGCUCGAGCCCGGGUAAGUGUAAUUAGUCUGCAUGCCGCCGGGCGCCAUGCCUGCAGGUCGACUCUAGAAAACAUG
- binding signal [12]: 2.67 log2 enrichment (interaction score)

Sequence: GGCUAGAACUAGUGGAUCCCCCGGCGCCCGGCGGCUCGAGCCCGGGUAAGUCUAAAUAGUCUGCAUGCCGCCGGGCGCCAUGCCUGCAGGUCGACUCUAGAAAACAUG
- binding signal [13]: 2.98 log2 enrichment (interaction score)
- binding signal [14]: 2.83 log2 enrichment (interaction score)

Sequence: GGCUAGAACUAGUGGAUCCCCCGGCGCCCGGCGGCUCGAGCCCGGGUAAGUGUAAAUUGUCUGCAUGCCGCCGGGCGCCAUGCCUGCAGGUCGACUCUAGAAAACAUG
- binding signal [15]: 0.4 log2 enrichment (interaction score)
- binding signal [16]: 3.16 log2 enrichment (interaction score)

Sequence: GGCUAGAACUAGUGGAUCCCCCGGCGCCCGGCGGCUCGAGCCCGGGUAAGUGUAAAUCGUCUGCAUGCCGCCGGGCGCCAUGCCUGCAGGUCGACUCUAGAAAACAUG
- binding signal [15]: 2.5 log2 enrichment (interaction score)

Sequence: GGCUAGAACUAGUGGAUCCCCCGGCGCCCGGCGGCUCGAGCCCGGGUAAGUGUAAAUAGUCUGCAUGCCGCCGGGCGCCAUGCCUGCAGGUCGACUCUAGAAAACAUG
- binding signal [12]: 0.58 log2 enrichment (interaction score)
- binding signal [9]: 3.22 log2 enrichment (interaction score)
- binding signal [5]: 5.03 log2 enrichment (interaction score)
- binding signal [1]: 4.68 log2 enrichment (interaction score)
- binding signal [17]: 2.74 log2 enrichment (interaction score)
- binding signal [10]: 4.22 log2 enrichment (interaction score)
- binding signal [8]: 0.36 log2 enrichment (interaction score)
- binding signal [4]: 5.26 log2 enrichment (interaction score)

Sequence: GGCUAGAACUAGUGGAUCCCCCGGCGCCCGGCGGCUCGAGCCCGGGUAAGUGUUAAUAGUCUGCAUGCCGCCGGGCGCCAUGCCUGCAGGUCGACUCUAGAAAACAUG
- binding signal [9]: 3.48 log2 enrichment (interaction score)
- binding signal [18]: 1.55 log2 enrichment (interaction score)
- binding signal [10]: 3.73 log2 enrichment (interaction score)

Sequence: GGCUAGAACUAGUGGAUCCCCCGGCGCCCGGCGGCUCGAGCCCGGGUAAGUGUCAAUAGUCUGCAUGCCGCCGGGCGCCAUGCCUGCAGGUCGACUCUAGAAAACAUG
- binding signal [19]: 3.96 log2 enrichment (interaction score)
- binding signal [20]: 3.48 log2 enrichment (interaction score)
- binding signal [18]: 5.95 log2 enrichment (interaction score)

Sequence: GGCUAGAACUAGUGGAUCCCCCGGCGCCCGGCGGCUCGAGCCCGGGUAAGUUUAAAUAGUCUGCAUGCCGCCGGGCGCCAUGCCUGCAGGUCGACUCUAGAAAACAUG
- binding signal [13]: 4.23 log2 enrichment (interaction score)

Sequence: GGCUAGAACUAGUGGAUCCCCCGGCGCCCGGCGGCUCGAGCCCGGGUAAGUGUAAAAAGUCUGCAUGCCGCCGGGCGCCAUGCCUGCAGGUCGACUCUAGAAAACAUG
- binding signal [17]: 7.08 log2 enrichment (interaction score)
